# In PubChem BioAssay:
# Where “and” joins values, the source holds several entries; their conditions need not be identical. Equal entries are not always repeated. Calls of active or inactive are those of the source.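 How the source made its calls: active means thallium flux through the channel raised or lowered by more than 3 SD from vehicle-only wells, actives on both sides; inactive means the rest.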
# Tests used:
# F380Y = test: BK channel mutant inhibitors and activators – cell-based, U2OS BacMam, thallium flux, beta subunits, selectivity assay, profiling panel (AID 1259406); settings: U2OS BacMam BK variants, at 30 µM;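 further: initial slope of Thallos dye fluorescence rise after thallium is added; log ratio against the mean of 0.3% DMSO vehicle wells on the same plate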
# F380Y/beta1 = test: as above; settings: U2OS BacMam BK variants, at 30 µM
Compound,log fold change Tl+ flux (F380Y),log fold change Tl+ flux (F380Y/beta1)
CCOC(=O)C1=C(C)NC(C)=C(C(=O)OC)C1c1cccc(Cl)c1Cl (stereo not given),0.00922 (inactive),-0.0618 (inactive)
Cn1c(NCCN(CCO)CCCc2ccc([N+](=O)[O-])cc2)cc(=O)n(C)c1=O,-0.0604 (inactive),-0.0554 (inactive)
CC(C)(O)c1ccccc1CC[C@@H](SCC1(CC(=O)O)CC1)c1cccc(/C=C/c2ccc3ccc(Cl)cc3n2)c1,0.278 (active),0.853 (active)
COC1=C(OC)C(=O)C(CCCCCCCCCCO)=C(C)C1=O,-0.163 (active),0.138 (active)
Cc1cn([C@H]2C=C[C@@H](CO)O2)c(=O)[nH]c1=O,-0.00288 (inactive) and 0.0465 (inactive),0.0156 (inactive) and 0.0441 (inactive)
CC1CCN(CCCC(=O)c2ccc(F)cc2)CC1,0.0312 (inactive),–
OCc1cccnc1,-0.0134 (inactive),-0.0115 (inactive)
CC(C)(C(=O)c1cccnc1)c1cccnc1,-0.0599 (inactive),0.0309 (inactive)
CC1(C)O[C@@H]2C[C@H]3[C@@H]4C[C@H](F)C5=CC(=O)C=C[C@]5(C)[C@@]4(F)[C@@H](O)C[C@]3(C)[C@]2(C(=O)CO)O1,0.2 (active),0.211 (active)
c1cnc(N2CCN(Cc3ccc4c(c3)OCO4)CC2)nc1,-0.0152 (inactive),–
COC(=O)C1=C(C)NC(C)=C(C(=O)O[C@@H]2CCCN(Cc3ccccc3)C2)[C@@H]1c1cccc([N+](=O)[O-])c1,-0.0664 (inactive),-0.000881 (inactive)
CN1CCC(=C2c3ccccc3CCc3sccc32)CC1,-0.0249 (inactive),–
Cc1ccc(NC(=O)c2ccc(CN3CCN(C)CC3)cc2)cc1Nc1nccc(-c2cccnc2)n1,0.141 (active),–
CN(C)CCCSc1ccccc1NC(=O)/C=C/c1ccccc1,0.0773 (inactive),–
Clc1ccc2nsnc2c1NC1=NCCN1,-0.038 (inactive),-0.0369 (inactive)
CCCc1c(OCCCCc2nn[nH]n2)ccc(C(C)=O)c1O,0.0613 (inactive),–
Brc1c(NC2=NCCN2)ccc2nccnc12,-0.0564 (inactive),0.00839 (inactive)
CC(C)(C#N)c1cc(Cn2cncn2)cc(C(C)(C)C#N)c1,0.0287 (inactive),0.000378 (inactive)
C[C@]12C[C@H](O)[C@H]3[C@@H](CCC4=CC(=O)CC[C@@]43C)[C@@H]1CC[C@@H]2C(=O)CO,0.0367 (inactive),0.0921 (inactive)
CCOC(=O)[C@H](CCc1ccccc1)N[C@@H](C)C(=O)N1[C@H](C(=O)O)C[C@@H]2CCC[C@@H]21,-0.0209 (inactive) and 0.0487 (inactive),-0.00638 (inactive) and 0.058 (inactive)
O=C1[C@H]2CCCC[C@H]2C(=O)N1CCCCN1CCN(c2nsc3ccccc23)CC1,0.0537 (inactive),0.0543 (inactive)
O=C1c2cccc3c2[C@H](CCC3)CN1[C@@H]1CN2CCC1CC2,0.0472 (inactive),0.0342 (inactive)
CC(c1cc2ccccc2s1)N(O)C(N)=O (stereo not given),-0.00504 (inactive),0.00537 (inactive)
CCN1CC(CCN2CCOCC2)C(c2ccccc2)(c2ccccc2)C1=O (stereo not given),0.0128 (inactive),-0.0268 (inactive)
COc1ccccc1OCC(O)CN1CCN(CC(=O)Nc2c(C)cccc2C)CC1 (stereo not given),0.091 (inactive),0.0232 (inactive)
NS(=O)(=O)Cc1noc2ccccc12,0.00455 (inactive),-0.0156 (inactive)

Compound,log fold change Tl+ flux (F380Y),log fold change Tl+ flux (F380Y/beta1)
C#C[C@]1(O)CC[C@H]2[C@@H]3CCc4cc(O)ccc4[C@H]3CC[C@@]21C,0.0259 (inactive),–
C[C@H](NC(CCc1ccccc1)C(=O)O)C(=O)N1CCC[C@H]1C(=O)O (stereo not given in full),0.0291 (inactive),0.00867 (inactive)
CN(Cc1cnc2nc(N)nc(N)c2n1)c1ccc(C(=O)N[C@@H](CCC(=O)O)C(=O)O)cc1,-0.0413 (inactive),–
CN1[C@@H]2CC[C@H]1CC(OC(=O)c1c[nH]c3ccccc13)C2 (stereo not given in full),0.0406 (inactive),0.0426 (inactive)
COc1cc(OC)c(C(=O)CCCN2CCCC2)c(OC)c1,-0.00984 (inactive),-0.00851 (inactive)
CN(C/C=C/C#CC(C)(C)C)Cc1cccc2ccccc12,-0.0709 (inactive),-0.00172 (inactive)
CC(C)(C)C(O)/C=C/c1ccc2c(c1)OCO2 (stereo not given),-0.0156 (inactive),0.105 (active)
C[C@@H]1CN(CCCn2c3ccccc3c3ccccc32)C[C@H](C)N1,0.145 (active),0.208 (active)
O=C1Nc2ccc(Cl)cc2[C@@](C#CC2CC2)(C(F)(F)F)O1,0.0449 (inactive),0.167 (active)
COc1ccc(CC2c3cc(OC)c(OC)cc3CC[N+]2(C)CCC(=O)OCCCCCOC(=O)CC[N+]2(C)CCc3cc(OC)c(OC)cc3C2Cc2ccc(OC)c(OC)c2)cc1OC (stereo not given),-0.0106 (inactive),–
CC(=O)Oc1ccccc1C(=O)Nc1ncc([N+](=O)[O-])s1,-0.199 (active),0.0346 (inactive)
COc1cc(C)c(Cc2cnc(N)nc2N)cc1OC,0.0111 (inactive),0.0334 (inactive)
CN(CCOc1ccc(NS(C)(=O)=O)cc1)CCc1ccc(NS(C)(=O)=O)cc1,0.0506 (inactive),0.0264 (inactive)
CCN1CCC[C@H]1CNC(=O)c1cc(S(N)(=O)=O)ccc1OC,-0.0719 (inactive),0.000794 (inactive)
CC(C)NCC(O)COc1ccc(CCOCC2CC2)cc1 (stereo not given),-0.00418 (inactive),0.0244 (inactive)
CN1CCC(=C2c3ccccc3C=Cc3ccccc32)CC1,0.15 (active),-0.0427 (inactive)
CN(C)CC[C@@H](c1ccc(Cl)cc1)c1ccccn1,0.112 (active),0.0236 (inactive)
CCN(CC)CC1CCCCN1CC(=O)N1c2ccccc2C(=O)Nc2cccnc21 (stereo not given),-0.00678 (inactive),0.0276 (inactive)
OCCOCCN1CCN(C2=Nc3ccccc3Sc3ccccc32)CC1,0.134 (active),0.105 (active)
Nc1nc(N)nc(-c2cc(Cl)ccc2Cl)n1,0.00819 (inactive),0.00785 (inactive)
COc1cc(C)nc(-n2nc(C)cc2OC)n1,-0.0134 (inactive),-0.00765 (inactive)
CC(C)(C)NC(=O)[C@H]1CC[C@H]2[C@@H]3CC[C@H]4NC(=O)C=C[C@]4(C)[C@H]3CC[C@]12C,0.0287 (inactive),0.0111 (inactive)
C[C@@H]1C[C@H]2[C@@H]3C[C@H](F)C4=CC(=O)C(Cl)=C[C@]4(C)[C@@]3(F)[C@@H](O)C[C@]2(C)[C@@]1(O)C(=O)CO,0.0685 (inactive),0.0734 (inactive)
CN1CCN(c2c(F)cc3c(=O)c(C(=O)O)cn4c3c2SCC4)CC1,0.0311 (inactive),0.0284 (inactive)
O=C1N(c2ccccc2)c2ccccc2C1(Cc1ccncc1)Cc1ccncc1,0.0425 (inactive),-0.0119 (inactive)
CNCC(O)c1ccc(O)c(O)c1 (stereo not given),-0.0223 (inactive),-0.0248 (inactive)

Compound,log fold change Tl+ flux (F380Y),log fold change Tl+ flux (F380Y/beta1)
Nc1nnc(-c2cccc(Cl)c2Cl)c(N)n1,-0.00765 (inactive),-0.046 (inactive)
CCCN[C@H]1CCc2nc(N)sc2C1,0.0634 (inactive) and -0.0393 (inactive),0.0248 (inactive)
CC(C)NCC(O)COc1ccc(COCCOC(C)C)cc1 (stereo not given),0.0667 (inactive),0.0784 (inactive)
NC1CCN(c2nc3c(cc2F)c(=O)c(C(=O)O)cn3-c2ccc(F)cc2F)C1 (stereo not given),-0.0112 (inactive),0.0192 (inactive)
NC(=O)OCC(COC(N)=O)c1ccccc1,-0.103 (inactive),-0.0115 (inactive)
Cc1nccn1CC1CCc2c(c3ccccc3n2C)C1=O (stereo not given),0.0107 (inactive) and 0.024 (inactive),0.000378 (inactive) and -0.0486 (inactive)
COc1ccccc1N1CCN(CC(O)COc2cccc3ccccc23)CC1 (stereo not given),-0.03 (inactive),-0.0336 (inactive)
CC(C)c1nc(CN(C)C(=O)N[C@H](C(=O)N[C@@H](Cc2ccccc2)C[C@H](O)[C@H](Cc2ccccc2)NC(=O)OCc2cncs2)C(C)C)cs1,-0.114 (active),-0.406 (active)
COc1ccc(CN2CCN(C(c3ccc(F)cc3)c3ccc(F)cc3)CC2)c(OC)c1OC,-0.0546 (inactive),0.0295 (inactive)
COc1cc(C(=O)NS(=O)(=O)c2ccccc2C)ccc1Cc1cn(C)c2ccc(NC(=O)OC3CCCC3)cc12,0.278 (active),0.461 (active)
CCCN1CCCC[C@H]1C(=O)Nc1c(C)cccc1C,0.0271 (inactive),0.0176 (inactive)
CC(C)c1ccc2oc3nc(N)c(C(=O)O)cc3c(=O)c2c1,0.0548 (inactive),0.0494 (inactive)
CN(C)CC[C@@H](c1ccc(Br)cc1)c1ccccn1,0.102 (inactive),0.0384 (inactive)
COc1cc2nc(N3CCN(C(=O)C4CCCO4)CC3)nc(N)c2cc1OC (stereo not given),0.0434 (inactive),-0.102 (inactive)
CCN1CCCC1CNC(=O)c1cc(S(=O)(=O)CC)c(N)cc1OC (stereo not given),0.00396 (inactive),0.016 (inactive)
CN1CCC(=C2c3ccccc3CC(=O)c3sccc32)CC1,0.0548 (inactive),0.0457 (inactive)
COC(=O)C1=C(C)NC(C)=C(C(=O)OCC(C)C)C1c1ccccc1[N+](=O)[O-] (stereo not given),0.333 (active),0.689 (active)
CC(C(=O)O)c1ccc(CC2CCCC2=O)cc1 (stereo not given),-0.0107 (inactive),-0.0699 (inactive)
COCc1c(C(C)C)nc(C(C)C)c(/C=C/[C@@H](O)C[C@@H](O)CC(=O)O)c1-c1ccc(F)cc1,0.216 (active),0.473 (active)
N#Cc1ccc(C(c2ccc(C#N)cc2)n2cncn2)cc1,-0.0169 (inactive),0.0204 (inactive)
O=c1[nH]cnc2c1ncn2[C@H]1CC[C@@H](CO)O1,-0.00984 (inactive),-0.0163 (inactive)
O=C(c1ccc(F)cc1)C1CCN(CCn2c(=S)[nH]c3ccccc3c2=O)CC1,0.0153 (inactive),0.00744 (inactive)
O=C(NCCO[N+](=O)[O-])c1cccnc1,0.0612 (inactive),0.00537 (inactive)
Cc1cccc(C)c1NC(=O)C(C)N (stereo not given),-0.00461 (inactive),-0.0545 (inactive)
COc1ccc(C2CNC(=O)C2)cc1OC1CCCC1 (stereo not given),-0.0147 (inactive),-0.0167 (inactive)
